Laboratory results from ChEMBL document CHEMBL1961873, “Compounds: GSK PKIS; Assays: Nanosyn kinase panel” (2012).

What was measured:
[1] = molecular target: Sphingosine kinase 1 (Homo sapiens) (UniProt Q9NYA1); conditions: at 1 µM;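 also: mean SPHK1 inhibition value reported from the GSK PKIS kinase panel screen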
[2] = molecular target: T1, Sphingosine kinase 2 (Homo sapiens) (UniProt Q9NRA0); conditions: at 0.1 µM
T1 sequence (whole entry): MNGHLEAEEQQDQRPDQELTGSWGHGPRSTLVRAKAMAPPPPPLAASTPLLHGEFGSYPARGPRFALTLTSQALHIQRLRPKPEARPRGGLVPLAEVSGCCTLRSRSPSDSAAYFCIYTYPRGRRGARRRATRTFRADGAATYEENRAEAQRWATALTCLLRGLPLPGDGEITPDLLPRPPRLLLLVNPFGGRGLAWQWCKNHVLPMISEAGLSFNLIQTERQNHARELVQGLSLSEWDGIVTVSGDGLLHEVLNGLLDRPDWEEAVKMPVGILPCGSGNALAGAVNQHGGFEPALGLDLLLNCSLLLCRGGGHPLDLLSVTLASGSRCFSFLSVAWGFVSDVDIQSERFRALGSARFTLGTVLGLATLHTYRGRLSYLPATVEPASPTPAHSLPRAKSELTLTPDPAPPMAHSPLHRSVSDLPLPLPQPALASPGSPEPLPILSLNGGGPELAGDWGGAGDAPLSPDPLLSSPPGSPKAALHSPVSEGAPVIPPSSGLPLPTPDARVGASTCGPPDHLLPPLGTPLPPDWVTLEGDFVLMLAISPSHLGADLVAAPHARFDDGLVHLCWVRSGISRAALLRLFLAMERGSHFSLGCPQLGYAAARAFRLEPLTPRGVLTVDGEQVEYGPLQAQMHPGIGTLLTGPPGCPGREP

[3] = molecular target: T1, Sphingosine kinase 2 (Homo sapiens); conditions: at 1 µM
[4] = molecular target: Casein kinase II subunit alpha (Homo sapiens) (UniProt P68400); conditions: at 0.1 µM
Casein kinase II subunit alpha (Homo sapiens), sequence (P68400 whole entry, looked up): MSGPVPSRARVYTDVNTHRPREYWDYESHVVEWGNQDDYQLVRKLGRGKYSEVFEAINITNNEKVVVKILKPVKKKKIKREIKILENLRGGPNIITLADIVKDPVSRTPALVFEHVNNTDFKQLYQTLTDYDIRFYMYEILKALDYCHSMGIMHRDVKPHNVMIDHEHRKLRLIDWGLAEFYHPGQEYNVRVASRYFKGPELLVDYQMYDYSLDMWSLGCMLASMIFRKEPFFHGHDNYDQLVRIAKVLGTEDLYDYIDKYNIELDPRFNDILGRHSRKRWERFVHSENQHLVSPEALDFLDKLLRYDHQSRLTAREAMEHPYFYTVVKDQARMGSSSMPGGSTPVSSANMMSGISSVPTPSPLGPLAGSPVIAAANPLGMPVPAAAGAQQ

[5] = molecular target: Casein kinase II subunit alpha (Homo sapiens) (UniProt P68400); conditions: at 1 µM
[6] = molecular target: T2, Inhibitor of nuclear factor kappa-B kinase subunit alpha (Homo sapiens) (UniProt O15111); conditions: at 0.1 µM
T2 sequence (whole entry): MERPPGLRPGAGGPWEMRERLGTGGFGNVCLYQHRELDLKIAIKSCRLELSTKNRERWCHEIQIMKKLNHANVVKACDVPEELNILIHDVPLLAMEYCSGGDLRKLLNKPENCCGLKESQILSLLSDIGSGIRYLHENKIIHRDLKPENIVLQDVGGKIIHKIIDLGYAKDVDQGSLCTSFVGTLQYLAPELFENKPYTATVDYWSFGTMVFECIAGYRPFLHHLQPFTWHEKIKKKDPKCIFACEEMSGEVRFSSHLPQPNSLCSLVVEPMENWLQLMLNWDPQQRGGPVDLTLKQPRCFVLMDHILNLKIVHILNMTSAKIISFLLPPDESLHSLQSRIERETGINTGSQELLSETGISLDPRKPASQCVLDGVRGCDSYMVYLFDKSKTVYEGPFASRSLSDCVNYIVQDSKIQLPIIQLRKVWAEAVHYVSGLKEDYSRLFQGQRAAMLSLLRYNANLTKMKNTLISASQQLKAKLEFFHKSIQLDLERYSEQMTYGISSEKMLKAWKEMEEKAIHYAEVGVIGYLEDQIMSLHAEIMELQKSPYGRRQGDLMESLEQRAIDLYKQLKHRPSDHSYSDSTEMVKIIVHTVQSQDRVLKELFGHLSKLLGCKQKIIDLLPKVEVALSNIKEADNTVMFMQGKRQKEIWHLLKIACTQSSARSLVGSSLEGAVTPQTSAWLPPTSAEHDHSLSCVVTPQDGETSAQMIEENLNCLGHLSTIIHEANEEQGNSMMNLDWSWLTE

[7] = molecular target: T2, Inhibitor of nuclear factor kappa-B kinase subunit alpha (Homo sapiens); conditions: at 1 µM
[8] = molecular target: T3, Inhibitor of nuclear factor kappa-B kinase subunit beta (Homo sapiens) (UniProt O14920); conditions: at 0.1 µM
T3 sequence (whole entry): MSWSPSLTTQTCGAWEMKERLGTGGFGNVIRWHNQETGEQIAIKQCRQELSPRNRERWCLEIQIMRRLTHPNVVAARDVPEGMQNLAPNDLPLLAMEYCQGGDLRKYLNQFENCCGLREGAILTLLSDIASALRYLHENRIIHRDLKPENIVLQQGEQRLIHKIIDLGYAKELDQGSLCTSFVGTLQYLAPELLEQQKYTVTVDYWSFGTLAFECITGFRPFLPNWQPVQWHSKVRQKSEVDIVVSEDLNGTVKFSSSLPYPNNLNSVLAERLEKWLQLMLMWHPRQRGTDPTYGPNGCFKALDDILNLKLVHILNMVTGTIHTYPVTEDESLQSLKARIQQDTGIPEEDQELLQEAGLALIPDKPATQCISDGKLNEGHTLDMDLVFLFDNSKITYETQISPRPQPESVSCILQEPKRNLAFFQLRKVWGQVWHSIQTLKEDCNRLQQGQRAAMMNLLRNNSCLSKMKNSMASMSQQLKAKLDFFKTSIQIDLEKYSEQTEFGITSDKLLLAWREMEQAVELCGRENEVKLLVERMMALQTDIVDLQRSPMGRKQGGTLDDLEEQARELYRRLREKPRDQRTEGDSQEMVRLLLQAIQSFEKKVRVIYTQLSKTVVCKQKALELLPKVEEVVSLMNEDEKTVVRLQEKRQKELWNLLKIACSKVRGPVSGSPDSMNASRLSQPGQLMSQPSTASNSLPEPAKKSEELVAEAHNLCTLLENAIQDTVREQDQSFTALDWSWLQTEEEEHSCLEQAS

[9] = molecular target: T3, Inhibitor of nuclear factor kappa-B kinase subunit beta (Homo sapiens); conditions: at 1 µM
[10] = molecular target: T4, Inhibitor of nuclear factor kappa-B kinase subunit epsilon (Homo sapiens) (UniProt Q14164); conditions: at 0.1 µM
T4 sequence (whole entry): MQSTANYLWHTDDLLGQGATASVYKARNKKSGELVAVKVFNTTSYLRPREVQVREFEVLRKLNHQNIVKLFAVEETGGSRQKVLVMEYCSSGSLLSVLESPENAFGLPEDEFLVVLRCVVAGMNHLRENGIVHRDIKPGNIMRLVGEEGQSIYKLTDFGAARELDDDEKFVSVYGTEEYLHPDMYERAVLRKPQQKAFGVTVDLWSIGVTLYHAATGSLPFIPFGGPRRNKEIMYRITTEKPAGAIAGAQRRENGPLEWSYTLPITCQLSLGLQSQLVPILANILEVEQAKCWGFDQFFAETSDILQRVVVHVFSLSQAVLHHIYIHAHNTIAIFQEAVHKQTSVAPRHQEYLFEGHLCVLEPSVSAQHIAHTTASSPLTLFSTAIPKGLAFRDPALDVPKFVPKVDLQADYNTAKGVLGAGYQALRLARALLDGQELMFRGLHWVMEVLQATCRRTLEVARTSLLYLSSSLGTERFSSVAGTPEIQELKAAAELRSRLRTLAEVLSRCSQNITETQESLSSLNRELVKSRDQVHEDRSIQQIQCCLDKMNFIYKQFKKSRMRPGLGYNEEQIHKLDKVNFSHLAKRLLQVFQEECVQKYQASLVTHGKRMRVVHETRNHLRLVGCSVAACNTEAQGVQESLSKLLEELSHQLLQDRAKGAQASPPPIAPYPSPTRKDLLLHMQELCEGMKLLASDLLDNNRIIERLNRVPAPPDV

[11] = molecular target: T4, Inhibitor of nuclear factor kappa-B kinase subunit epsilon (Homo sapiens); conditions: at 1 µM
[12] = molecular target: T5, Serine/threonine-protein kinase Nek1 (Homo sapiens) (UniProt Q96PY6); conditions: at 0.1 µM
T5 sequence (whole entry): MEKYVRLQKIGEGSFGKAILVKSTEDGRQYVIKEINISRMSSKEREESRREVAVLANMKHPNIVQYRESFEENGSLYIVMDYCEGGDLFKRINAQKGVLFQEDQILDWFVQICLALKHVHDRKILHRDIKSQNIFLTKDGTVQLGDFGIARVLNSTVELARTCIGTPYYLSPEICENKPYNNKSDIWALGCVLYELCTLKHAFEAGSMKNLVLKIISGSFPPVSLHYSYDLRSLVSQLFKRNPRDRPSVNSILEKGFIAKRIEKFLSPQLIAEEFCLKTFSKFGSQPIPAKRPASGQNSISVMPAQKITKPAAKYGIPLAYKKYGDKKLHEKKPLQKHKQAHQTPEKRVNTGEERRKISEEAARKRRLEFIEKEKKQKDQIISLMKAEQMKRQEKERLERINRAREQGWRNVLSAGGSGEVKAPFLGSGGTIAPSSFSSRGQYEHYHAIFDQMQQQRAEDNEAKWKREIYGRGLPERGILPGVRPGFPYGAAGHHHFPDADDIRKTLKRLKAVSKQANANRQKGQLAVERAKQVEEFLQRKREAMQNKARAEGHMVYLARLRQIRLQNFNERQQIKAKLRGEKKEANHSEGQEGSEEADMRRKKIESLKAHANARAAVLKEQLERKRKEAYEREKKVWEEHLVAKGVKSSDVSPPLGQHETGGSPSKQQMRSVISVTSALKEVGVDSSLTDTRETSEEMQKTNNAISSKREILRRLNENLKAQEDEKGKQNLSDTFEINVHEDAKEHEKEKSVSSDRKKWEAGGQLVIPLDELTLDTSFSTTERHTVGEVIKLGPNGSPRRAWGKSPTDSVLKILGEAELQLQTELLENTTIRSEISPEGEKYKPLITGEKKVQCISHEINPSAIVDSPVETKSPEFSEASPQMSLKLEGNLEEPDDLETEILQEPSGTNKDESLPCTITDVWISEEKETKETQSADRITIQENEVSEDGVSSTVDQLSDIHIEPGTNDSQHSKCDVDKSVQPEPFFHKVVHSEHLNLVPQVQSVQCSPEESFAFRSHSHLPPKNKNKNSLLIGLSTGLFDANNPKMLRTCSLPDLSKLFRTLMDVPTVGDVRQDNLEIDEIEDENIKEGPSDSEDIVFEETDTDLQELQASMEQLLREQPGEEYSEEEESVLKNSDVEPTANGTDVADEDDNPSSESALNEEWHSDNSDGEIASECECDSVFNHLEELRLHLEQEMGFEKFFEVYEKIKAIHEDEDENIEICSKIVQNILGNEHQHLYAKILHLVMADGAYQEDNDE

[13] = molecular target: T5, Serine/threonine-protein kinase Nek1 (Homo sapiens); conditions: at 1 µM
[14] = molecular target: T6, Serine/threonine-protein kinase Nek2 (Homo sapiens) (UniProt P51955); conditions: at 0.1 µM
T6 sequence (whole entry): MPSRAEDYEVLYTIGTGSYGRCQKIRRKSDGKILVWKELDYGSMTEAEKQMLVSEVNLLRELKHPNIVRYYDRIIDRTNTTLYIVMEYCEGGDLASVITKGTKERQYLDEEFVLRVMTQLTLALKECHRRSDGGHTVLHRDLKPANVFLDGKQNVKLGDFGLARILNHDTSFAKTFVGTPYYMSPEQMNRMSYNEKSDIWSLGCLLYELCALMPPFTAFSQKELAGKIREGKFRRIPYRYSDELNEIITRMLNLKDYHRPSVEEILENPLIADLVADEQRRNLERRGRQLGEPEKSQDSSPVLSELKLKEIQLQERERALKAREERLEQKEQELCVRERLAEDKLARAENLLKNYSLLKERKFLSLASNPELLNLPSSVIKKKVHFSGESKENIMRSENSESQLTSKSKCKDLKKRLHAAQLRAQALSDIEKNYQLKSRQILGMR

[15] = molecular target: T6, Serine/threonine-protein kinase Nek2 (Homo sapiens); conditions: at 1 µM
[16] = molecular target: Serine/threonine-protein kinase Nek6 (Homo sapiens) (UniProt Q9HC98); conditions: at 0.1 µM
Serine/threonine-protein kinase Nek6 (Homo sapiens), sequence (Q9HC98 whole entry): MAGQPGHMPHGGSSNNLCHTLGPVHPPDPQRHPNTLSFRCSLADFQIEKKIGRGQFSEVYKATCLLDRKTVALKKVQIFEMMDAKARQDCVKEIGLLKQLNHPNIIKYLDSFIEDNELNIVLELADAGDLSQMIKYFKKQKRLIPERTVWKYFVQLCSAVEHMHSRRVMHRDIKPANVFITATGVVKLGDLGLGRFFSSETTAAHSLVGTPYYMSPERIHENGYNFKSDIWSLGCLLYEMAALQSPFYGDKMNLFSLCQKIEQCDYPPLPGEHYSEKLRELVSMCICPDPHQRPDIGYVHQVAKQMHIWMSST

[17] = molecular target: Serine/threonine-protein kinase Nek6 (Homo sapiens) (UniProt Q9HC98); conditions: at 1 µM
[18] = molecular target: Serine/threonine-protein kinase Nek7 (Homo sapiens) (UniProt Q8TDX7); conditions: at 0.1 µM
Serine/threonine-protein kinase Nek7 (Homo sapiens), sequence (Q8TDX7 whole entry, looked up): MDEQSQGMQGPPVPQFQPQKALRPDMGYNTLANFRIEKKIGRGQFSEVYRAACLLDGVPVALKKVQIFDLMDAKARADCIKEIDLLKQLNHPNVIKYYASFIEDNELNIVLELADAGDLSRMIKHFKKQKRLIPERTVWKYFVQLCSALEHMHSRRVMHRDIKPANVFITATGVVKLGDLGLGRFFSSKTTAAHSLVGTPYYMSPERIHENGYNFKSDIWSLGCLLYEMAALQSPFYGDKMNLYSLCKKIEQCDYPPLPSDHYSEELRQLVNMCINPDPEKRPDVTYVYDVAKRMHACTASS

[19] = molecular target: Serine/threonine-protein kinase Nek7 (Homo sapiens) (UniProt Q8TDX7); conditions: at 1 µM
[20] = molecular target: T7, Serine/threonine-protein kinase Nek9 (Homo sapiens) (UniProt Q8TD19); conditions: at 0.1 µM;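 also: reported value is the mean percent inhibition of NEK9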
T7 sequence (whole entry): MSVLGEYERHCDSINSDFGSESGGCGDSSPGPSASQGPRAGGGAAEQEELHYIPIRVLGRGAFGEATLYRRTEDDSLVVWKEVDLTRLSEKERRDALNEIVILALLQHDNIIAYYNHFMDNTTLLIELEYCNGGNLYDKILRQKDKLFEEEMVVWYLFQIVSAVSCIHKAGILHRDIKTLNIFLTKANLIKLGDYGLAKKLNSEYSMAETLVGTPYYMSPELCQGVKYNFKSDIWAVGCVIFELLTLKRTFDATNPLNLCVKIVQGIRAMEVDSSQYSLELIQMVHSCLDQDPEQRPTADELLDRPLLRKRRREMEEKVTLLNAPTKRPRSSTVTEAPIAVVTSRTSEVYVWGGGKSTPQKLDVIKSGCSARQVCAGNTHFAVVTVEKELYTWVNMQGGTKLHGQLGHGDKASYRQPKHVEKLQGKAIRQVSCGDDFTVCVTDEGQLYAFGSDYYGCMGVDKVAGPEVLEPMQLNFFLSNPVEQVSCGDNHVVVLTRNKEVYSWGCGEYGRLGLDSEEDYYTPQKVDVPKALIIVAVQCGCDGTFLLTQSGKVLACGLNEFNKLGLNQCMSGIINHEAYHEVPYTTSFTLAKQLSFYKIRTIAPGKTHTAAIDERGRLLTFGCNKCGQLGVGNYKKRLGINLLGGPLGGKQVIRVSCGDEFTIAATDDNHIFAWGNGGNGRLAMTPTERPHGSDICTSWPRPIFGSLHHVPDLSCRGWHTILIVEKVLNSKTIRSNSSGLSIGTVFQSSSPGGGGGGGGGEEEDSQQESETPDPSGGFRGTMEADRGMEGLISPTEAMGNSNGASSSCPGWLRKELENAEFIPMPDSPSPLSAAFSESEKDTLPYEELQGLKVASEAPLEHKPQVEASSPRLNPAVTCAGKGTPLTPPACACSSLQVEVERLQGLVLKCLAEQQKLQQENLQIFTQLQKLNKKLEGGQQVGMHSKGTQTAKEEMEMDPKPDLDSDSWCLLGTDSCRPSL

Sphingosine kinase 1 (Homo sapiens), sequence (Q9NYA1 whole entry): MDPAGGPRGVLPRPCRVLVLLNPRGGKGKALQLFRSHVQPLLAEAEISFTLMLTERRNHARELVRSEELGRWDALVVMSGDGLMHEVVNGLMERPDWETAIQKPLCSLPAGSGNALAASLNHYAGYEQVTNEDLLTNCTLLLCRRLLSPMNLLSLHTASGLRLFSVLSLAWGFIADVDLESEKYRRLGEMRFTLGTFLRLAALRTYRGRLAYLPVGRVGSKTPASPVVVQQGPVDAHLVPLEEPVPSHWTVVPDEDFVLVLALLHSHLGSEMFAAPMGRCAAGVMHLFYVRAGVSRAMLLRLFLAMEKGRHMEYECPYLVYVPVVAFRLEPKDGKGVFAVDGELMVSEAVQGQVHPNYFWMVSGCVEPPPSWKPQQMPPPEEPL

## Nc1ccc(C#Cc2cncnc2Nc2ccc(OCc3cccc(F)c3)c(Cl)c2)cc1
[1]
  inhibition: -2.59%
[2]
  inhibition: -3.76%
[3]
  inhibition: 0%
[4]
  inhibition: 4.6%
[5]
  inhibition: 2.02%
[6]
  inhibition: 0.36%
[7]
  inhibition: 2.27%
[8]
  inhibition: 4.1%
[9]
  inhibition: 4.66%
[10]
  inhibition: 3.63%
[11]
  inhibition: 4.07%
[12]
  inhibition: 3.38%
[13]
  inhibition: 2.7%
[14]
  inhibition: 3.5%
[15]
  inhibition: 3.39%
[16]
  inhibition: 2.73%
[17]
  inhibition: 0.63%
[18]
  inhibition: 1.31%
[19]
  inhibition: 1.32%
[20]
  inhibition: 3.62%
